PubChem BioAssay (NCATS)
Results filed as inconclusive are left out. Calls of active or inactive are those of the source. The call rests on the fitted dose curve; in most records, active means well fitted curve in the direction sought with a large enough effect; inconclusive means small, poorly fitted or top-dose-only effect, or another doubt; inactive means no such curve, though single readings can be large; an effect the other way counts as inactive or inconclusive.

Assays:
[1] = Quantitative High-Throughput drug screen in 47 multiple myeloma cell lines against the NCATS MIPE library collection: INA6_PLB cell viability assay (AID 1918965; further: nearly all actives have a fitted effect of over 55% in size)
Outline: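 CellTiter-Glo ATP luminescence gave viability after 48 h compound treatment at 37C of 500 multiple myeloma cells per well. Normalisation used DMSO-only wells as 100% and media-only wells as 0% viability; primary qHTS of approved and investigational drugs.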

[2] = Quantitative High-Throughput drug screen in 47 multiple myeloma cell lines against the NCATS MIPE library collection: JJN3_DSMZ cell viability assay (AID 1918966; further: nearly all actives have a fitted effect of over 50% in size)
Outline: (§1)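 Myeloma cells (500 per well) were exposed to MIPE 4.0 compounds by pin transfer and incubated 48 hours at 37C, 5% CO2. Viability was read as ATP by CellTiter-Glo luminescence, normalised to DMSO (100%) and media-only (0%) wells.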

[3] = Quantitative High-Throughput drug screen in 47 multiple myeloma cell lines against the NCATS MIPE library collection: JIM3_ECACC cell viability assay (AID 1918963; further: nearly all actives have a fitted effect of over 35% in size)
Outline: as §1

[4] = Quantitative High-Throughput drug screen in 47 multiple myeloma cell lines against the NCATS MIPE library collection: H1112_PLB cell viability assay (AID 1918967; further: nearly all actives have a fitted effect of over 30% in size)
Outline: as §1

[5] = Quantitative High-Throughput drug screen in 47 multiple myeloma cell lines against the NCATS MIPE library collection: Karpas25_ECACC cell viability assay (AID 1918968; further: nearly all actives have a fitted effect of over 35% in size)
Outline: as §1

[6] = Quantitative High-Throughput drug screen in 47 multiple myeloma cell lines against the NCATS MIPE library collection: KMS27_JCRB cell viability assay (AID 1918970); further: nearly all actives have a fitted effect of over 30% in size
Outline: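 Viability inhibition screen, 48 h compound exposure, luminescent ATP read-out.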
Potency means the concentration at half of the fitted maximal effect.

With `COc1ncc(-c2ccc3nccc(-c4ccnnc4)c3c2)cc1NS(=O)(=O)c1ccc(F)cc1F` the Potency [1] was 0.0235 µM (active) and the Potency [2] was 0.118 µM (active).
In the case of `COc1ccc(Cc2ccc(NC(N)=O)cc2)cc1-c1cccc(Cl)c1`, the Potency [3] is reported as “inactive” and the Potency [4] is reported as “inactive”.
For `COc1ccc(-c2oc3c(CC=C(C)C)c(OC4O[C@H](CO)[C@@H](O)[C@H](O)[C@@H]4O)cc(O)c3c(=O)c2OC2O[C@@H](C)[C@H](O)[C@@H](O)[C@@H]2O)cc1` (some centres not stated), the Potency [3] was 20.9 µM (active), the Potency [1] was 33.2 µM (active) and the Potency [2] was 18.7 µM (active). The Potency [5] was 20.9 µM (active) and the Potency [6] was 11.8 µM (active).
With `c1cc(-c2sc(-c3ccncc3)c(-c3ccncc3)c2-c2ccncc2)ccn1` the Potency [1] was 18.7 µM (active) and the Potency [2] was 16.6 µM (active).
In the case of `Clc1ccc(CCC(Cn2ccnc2)Sc2c(Cl)cccc2Cl)cc1` (configuration not stated), the Potency [5] is reported as 16.6 µM (active).
For `O=C(O)c1cc(O)c2c(c1)C(=O)c1cccc(O)c1C2=O`, the Potency [3] was “inactive” and the Potency [4] was “inactive”.
For `Clc1cc(Cl)cc(CNc2ncncc2-c2ccc3c(c2)OCO3)c1`, the Potency [3] was 16.6 µM (active), the Potency [1] was 16.6 µM (active) and the Potency [6] was 18.7 µM (active).
For `C=CCc1ccc(O)c(-c2ccc(O)c(CC=C)c2)c1`, the Potency [3] was 20.9 µM (active), the Potency [1] was 18.7 µM (active) and the Potency [6] was 23.5 µM (active).
In the case of `NS(=O)(=O)c1ccc(NC2=CC(=O)c3ccccc3C2=O)cc1`, the Potency [3] is reported as 18.7 µM (active), the Potency [1] is reported as 11.8 µM (active) and the Potency [5] is reported as 0.833 µM (active). For the same molecule, the Potency [6] was 1.32 µM (active).
With `CC(=O)Oc1cc2c(s1)CCN(C(C(=O)C1CC1)c1ccccc1F)C2` (configuration not stated) the Potency [1] was 4.69 µM (active), the Potency [2] was 2.35 µM (active) and the Potency [4] was 2.96 µM (active). The Potency [5] was 1.87 µM (active).
With `CC(=NNC(=S)N1CCC1)c1ccccn1` the Potency [3] was “inactive”, the Potency [1] was “inactive” and the Potency [4] was “inactive”. The Potency [6] was 0.001 µM (active).
In the case of `Cn1cc(C=C2C(=O)Nc3cccnc32)c2ccccc21`, the Potency [3] is reported as 16.6 µM (active), the Potency [4] is reported as “inactive” and the Potency [5] is reported as “inactive”. For the same molecule, the Potency [6] was “inactive”.
In the case of `CC1(C)CCC2=C(O1)c1ccccc1C(=O)C2=O`, the Potency [3] is reported as 18.7 µM (active), the Potency [1] is reported as 20.9 µM (active) and the Potency [6] is reported as 3.32 µM (active).
With `CN1C[C@H]2c3ccccc3Oc3ccc(Cl)cc3[C@@H]2C1` the Potency [3] was “inactive”, the Potency [4] was “inactive” and the Potency [5] was “inactive”.
With `c1ccc2c(-c3cnn4cc(-c5ccc(N6CCNCC6)cc5)cnc34)ccnc2c1` the Potency [1] was 2.35 µM (active) and the Potency [4] was 3.32 µM (active).
For `COc1cc(N2CCC(N3CCN(C)CC3)CC2)ccc1Nc1ncc(Cl)c(Nc2ccccc2S(=O)(=O)C(C)C)n1`, the Potency [5] was “inactive”.
For `CO[C@H]1C[C@@H]2CC[C@@H](C)[C@@](O)(O2)C(=O)C(=O)N2CCCC[C@@H]2C(=O)O[C@H]([C@@H](C)C[C@@H]2CC[C@H](O)[C@H](OC)C2)CC(=O)[C@H](C)C=C(C)[C@@H](O)[C@@H](OC)C(=O)[C@H](C)C[C@H](C)C=CC=CC=C1C`, the Potency [3] was “inactive” and the Potency [5] was 18.7 µM (active).
With `O=c1cc(-c2ccc(O)cc2)oc2cc(O)cc(O)c12` the Potency [2] was 3.32 µM (active) and the Potency [5] was 10.5 µM (active).
For `CCC(=O)NC[C@H](Cc1ccc(OCCc2nc(-c3ccccc3)oc2C)cc1)NC(C)=CC(=O)c1ccc(C(F)(F)F)cc1`, the Potency [3] was “inactive”, the Potency [4] was “inactive” and the Potency [5] was “inactive”.
